# Data from the supplement of paper PMC12282887.
# ± gives the standard deviation of the averaged measurements.
# Tested on: E. coli BW25113 marRABp lux reporter
# Assay: promoter activity interaction Z-score (Lux/OD deviation from empty-vector control); higher = stronger promoter induction by the compound
# Method: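 E. coli BW25113 (wild type or ΔmarA/ΔsoxS/Δrob) carrying pTU175 luxCDABE promoter reporters was grown in LB in 384-well plates at 37°C with each of 94 compounds at 4 two-fold concentrations, in biological duplicates. Luminescence and OD600 were read every 30 min for 12 h and integrated as AUC over 8 h (0-8 h WT, 1-9 h mutants). Lux AUC was divided by OD AUC; the interaction score is the residual of a Huber robust fit of each promoter against the empty-vector control, then Z-transformed per promoter.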
structure (smiles),measurement,setting,value
CO[C@H]1/C=C/O[C@@]2(C)Oc3c(C)c(O)c4c(O)c(c(/C=N/N5CCN(C)CC5)c(O)c4c3C2=O)NC(=O)/C(C)=C\C=C\[C@H](C)[C@H](O)[C@@H](C)[C@@H](O)[C@@H](C)[C@H](OC(C)=O)[C@@H]1C [Rifampicin],promoter activity interaction Z-score,"1 µg/ml, genetic background: wild type",-0.547 ± 0.12
same,promoter activity interaction Z-score,"1 µg/ml, genetic background: ΔmarA",-0.978 ± 0.48
same,promoter activity interaction Z-score,"1 µg/ml, genetic background: Δrob",-0.432 ± 0.12
same,promoter activity interaction Z-score,"1 µg/ml, genetic background: ΔsoxS",-0.415 ± 0.079
same,promoter activity interaction Z-score,"2.1 µg/ml, genetic background: wild type",-0.461 ± 0.4
same,promoter activity interaction Z-score,"2.1 µg/ml, genetic background: ΔmarA",-1.18 ± 0.22
same,promoter activity interaction Z-score,"2.1 µg/ml, genetic background: Δrob",-0.469 ± 0.39
same,promoter activity interaction Z-score,"2.1 µg/ml, genetic background: ΔsoxS",-0.423 ± 0.032
same,promoter activity interaction Z-score,"4.1 µg/ml, genetic background: wild type",-1.1 ± 0.31
same,promoter activity interaction Z-score,"4.1 µg/ml, genetic background: ΔmarA",-1.23 ± 0.38
same,promoter activity interaction Z-score,"4.1 µg/ml, genetic background: Δrob",-0.719 ± 0.14
same,promoter activity interaction Z-score,"4.1 µg/ml, genetic background: ΔsoxS",-0.7557 ± 0.006
CO[C@@H]1[C@@H](OC(N)=O)[C@@H](O)[C@H](Oc2ccc3c(O)c(NC(=O)c4ccc(O)c(CC=C(C)C)c4)c(=O)oc3c2C)OC1(C)C [Novobiocin],promoter activity interaction Z-score,"2.4 µg/ml, genetic background: wild type",-0.221 ± 0.081
same,promoter activity interaction Z-score,"2.4 µg/ml, genetic background: ΔmarA",-0.11 ± 0.13
same,promoter activity interaction Z-score,"2.4 µg/ml, genetic background: Δrob",0.0782 ± 0.013
same,promoter activity interaction Z-score,"2.4 µg/ml, genetic background: ΔsoxS",-0.0478 ± 0.0032
same,promoter activity interaction Z-score,"4.8 µg/ml, genetic background: wild type",0.022 ± 0.23
same,promoter activity interaction Z-score,"4.8 µg/ml, genetic background: ΔmarA",0.415 ± 0.36
same,promoter activity interaction Z-score,"4.8 µg/ml, genetic background: Δrob",-0.164 ± 0.31
same,promoter activity interaction Z-score,"4.8 µg/ml, genetic background: ΔsoxS",-0.107 ± 0.12
same,promoter activity interaction Z-score,"9.5 µg/ml, genetic background: wild type",-0.297 ± 0.13
same,promoter activity interaction Z-score,"9.5 µg/ml, genetic background: ΔmarA",0.318 ± 0.33
same,promoter activity interaction Z-score,"9.5 µg/ml, genetic background: Δrob",-0.282 ± 0.11
same,promoter activity interaction Z-score,"9.5 µg/ml, genetic background: ΔsoxS",-0.114 ± 0.18
same,promoter activity interaction Z-score,"19 µg/ml, genetic background: wild type",1.2 ± 0.98
same,promoter activity interaction Z-score,"19 µg/ml, genetic background: ΔmarA",5.2 ± 2.7
same,promoter activity interaction Z-score,"19 µg/ml, genetic background: Δrob",0.0504 ± 0.67
same,promoter activity interaction Z-score,"19 µg/ml, genetic background: ΔsoxS",1.48 ± 0.89
COc1ccc(CCN(C)CCCC(C#N)(c2ccc(OC)c(OC)c2)C(C)C)cc1OC (centres undefined) [Verapamil],promoter activity interaction Z-score,"28.4 µg/ml, genetic background: wild type",0.257 ± 0.13
same,promoter activity interaction Z-score,"28.4 µg/ml, genetic background: ΔmarA",0.21 ± 0.17
same,promoter activity interaction Z-score,"28.4 µg/ml, genetic background: Δrob",0.064 ± 0.21
same,promoter activity interaction Z-score,"28.4 µg/ml, genetic background: ΔsoxS",-0.241 ± 0.54
same,promoter activity interaction Z-score,"56.8 µg/ml, genetic background: wild type",0.22 ± 0.12
same,promoter activity interaction Z-score,"56.8 µg/ml, genetic background: ΔmarA",0.273 ± 0.099
same,promoter activity interaction Z-score,"56.8 µg/ml, genetic background: Δrob",0.311 ± 0.47
same,promoter activity interaction Z-score,"56.8 µg/ml, genetic background: ΔsoxS",0.0416 ± 0.54
same,promoter activity interaction Z-score,"113.7 µg/ml, genetic background: wild type",0.853 ± 0.13
same,promoter activity interaction Z-score,"113.7 µg/ml, genetic background: ΔmarA",0.923 ± 0.54
same,promoter activity interaction Z-score,"113.7 µg/ml, genetic background: Δrob",0.659 ± 0.32
same,promoter activity interaction Z-score,"113.7 µg/ml, genetic background: ΔsoxS",0.193 ± 0.7
same,promoter activity interaction Z-score,"227.3 µg/ml, genetic background: wild type",0.957 ± 0.16
same,promoter activity interaction Z-score,"227.3 µg/ml, genetic background: ΔmarA",1.14 ± 0.38
same,promoter activity interaction Z-score,"227.3 µg/ml, genetic background: Δrob",0.739 ± 0.49
same,promoter activity interaction Z-score,"227.3 µg/ml, genetic background: ΔsoxS",0.385 ± 0.48
